Here are results for 91 compounds from PubChem BioAssay AID651814 (National Center for Advancing Translational Sciences (NCATS), 2012).

Several values for one entry are separate records, joined by “and”; a condition that tells them apart may be missing. Identical values can stand only once. About 590 (28%) of roughly 2,100 compounds were called active. About 42% were inconclusive and are not listed. The list shows a part of the results. Unmarked numbers belong to inactive results. The call rests on the fitted dose curve; in most records, active means well fitted inhibition curve with a large enough effect; inconclusive means small, poorly fitted or top-dose-only effect; inactive means flat fitted curve, though single readings scatter.
Potency means the concentration at half of the fitted maximal effect.

For this experiment, the target named is DNA dC->dU-editing enzyme APOBEC-3F (Homo sapiens) (UniProt Q8IUX4). Kind of experiment: qHTS for inhibitors of Vif-A3F interactions: Cherry picks. Further: nearly all actives have a fitted effect of over 70% in size.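 On max response: % of control where 0% means no effect; active compounds raise eYFP fluorescence by blocking Vif-driven A3F loss.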 To be noted: HeLa A3F-eYFP + Vif (tagged APOBEC3F with the HIV-1 protein that degrades it), eYFP fluorescence, 24 h. In short, it runs like this: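 HeLa cells stably expressing A3F-eYFP plus Vif, cultured overnight, then exposed to compounds at several concentrations for 24 h at 37 deg C. Reduced Vif-driven degradation read as rising eYFP fluorescence (488 nm ex/500-530 nm em) by laser-scanning cytometry; MG132 as positive control.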
Sequence of DNA dC->dU-editing enzyme APOBEC-3F (Homo sapiens) (Q8IUX4 whole entry, looked up): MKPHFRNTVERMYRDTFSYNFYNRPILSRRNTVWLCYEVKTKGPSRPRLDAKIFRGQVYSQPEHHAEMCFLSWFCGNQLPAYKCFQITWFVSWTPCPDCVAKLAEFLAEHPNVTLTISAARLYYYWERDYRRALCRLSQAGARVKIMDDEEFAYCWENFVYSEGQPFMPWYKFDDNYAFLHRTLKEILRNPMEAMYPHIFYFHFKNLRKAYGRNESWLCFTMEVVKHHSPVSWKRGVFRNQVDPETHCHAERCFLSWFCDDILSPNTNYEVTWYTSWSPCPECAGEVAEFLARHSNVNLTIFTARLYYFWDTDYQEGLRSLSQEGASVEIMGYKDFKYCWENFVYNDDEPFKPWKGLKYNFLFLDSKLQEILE
A general note: In qHTS, concentration-response curves come from the screen itself.
As to `CCOc1ncccc1C(=O)OCc1ccc(C(=O)OC)cc1`, the max response was -26.7%.

As for `Cc1ccc(-n2nc3c(SCCN4CCOCC4)nnc(C)c3c2C)cc1`, the max response is -16.8%.

Regarding `FC(F)(F)c1ccccc1NC(=S)NN=C1CCCCCC1`, the max response is 0.807%.

For the compound `Cc1cc(N(C)C)c(C)cc1/C=C/c1ccnc2ccccc12`, the Potency is 18.4 µM (active).

Take `O=C1S/C(=C/c2ccc(N3CCOCC3)o2)C(=O)N1Cc1ccc(F)cc1`: the Potency is 2.8 µM (active).

In the case of `Cc1cccc(-c2noc(-c3ccc(NCc4ccco4)c([N+](=O)[O-])c3)n2)c1`, the Potency is 14.6 µM (active).

As to `COc1ccc2oc(=Nc3ccccc3)c(-c3nc4ccccc4[nH]3)cc2c1`, the max response is -13%.

In the case of `Cc1ccccc1NCC(=O)N=Nc1c(O)[nH]c2ccc([N+](=O)[O-])cc12`, the max response was -1.42%.

`COc1cc(C(=O)Nc2nnc(Cc3ccccc3)s2)cc(OC)c1OC`: the max response was -23.2%.

As for `OCC[n+]1ccc(/C=C/c2c[nH]c3ccccc23)cc1`, the Potency is 8.2 µM (active).

For `CN(C)c1ccc(/C=C/c2ccnc3c(Cl)ccc(Cl)c23)cc1`, the Potency was 6.51 µM (active).

In the case of `O=C(COc1ccccc1-c1ccccc1)NN=C1CCCC1`, the max response was -15.6%.

For the compound `N#Cc1c(NC(=O)c2ccc([N+](=O)[O-])o2)sc2c1CCC2`, the max response was -22.4%.

Regarding `CN(C)c1ccc(/C=C/C(=O)c2c(O)c3ccccc3oc2=O)cc1`, the Potency was 1.46 µM (active).

Regarding `O=C(O)Cc1sc(NC2CCCCC2)nc1-c1ccc(Cl)cc1`, the max response is -1.51%.

On to `Cc1oc(C)c2c(=O)ccc3c(c12)OC(N)=C(C#N)C3c1ccc(F)cc1` (stereo unspecified), for which the max response is 1.74%.

On to `Cc1cc(C)nc(-n2nc(C)cc2NC(=O)c2ccc(F)cc2F)n1`, for which the max response was -0.0521%.

Regarding `CC(C)n1c(O)c(N=Nc2ccc(Cl)nn2)c2ccccc21`, the Potency is 20.6 µM (active).

Regarding `CN1C(=O)N(C)c2ccc(C=O)c3cccc1c23`, the max response was -1.54%.

Turning to `COc1ccc2oc(-c3ccccc3[N+](=O)[O-])cc(=O)c2c1`, the max response is -28%.

With `COc1cc(Cl)c(C)cc1NC(=O)CN1CCN(C(=O)C2CC2)CC1`, the max response was -14.7%.

Take `CC1CCN(C(=O)C(C)Sc2nc(-c3ccccc3)cc(C(F)(F)F)n2)CC1` (stereo unspecified): the max response was 1.1%.

For the compound `COCCNC(=S)N/N=C(\C)c1ccc(OC(F)F)cc1`, the max response was 0.658%.

As to `COc1ccc2c(C)cc(SCC#N)nc2c1`, the Potency was 20.6 µM (active).

Regarding `CCOC(=O)c1c(-c2ccc(OC)cc2)csc1/N=C/C1C(=O)CCCC1=O`, the max response is -2.18%.

Take `O=C1/C(=C\c2cc([N+](=O)[O-])ccc2O)SC(=S)N1Cc1ccc(Cl)cc1`: the Potency was 20.6 µM (active).

With `CCOc1ccc(Br)cc1C1C(C(=O)OC)=C(N)Oc2cc(N(C)C)ccc21` (stereo unspecified), the max response was -21.7%.

Turning to `Cc1cc(C)nc(NC(=S)Nc2cccc(Cl)c2Cl)c1`, the max response was -10.1%.

As to `O=C(Nc1ccc(Cl)cn1)c1cccc(S(=O)(=O)N2CCCCCC2)c1`, the max response is -1%.

Turning to `CS(=O)(=O)Nc1ccc(C2=NN(S(C)(=O)=O)C(c3ccc4nccnc4c3)C2)cc1` (stereo unspecified), the max response was -7.65%.

For the compound `CCOC(=O)c1cnc(-n2nc(C)cc2C)nc1NNc1nc(-c2ccccc2)cc(-c2ccccc2)n1`, the max response is 6.49%.

In the case of `CC1Sc2ccc(C(=O)NCc3ccccn3)cc2NC1=O` (stereo unspecified), the max response is -4.69%.

`COc1ccc(/C=C2\Oc3cc(OC(=O)N4CCOCC4)ccc3C2=O)c(OC)c1`: the max response was -13.8%.

Take `Cc1cccc(OCCOc2ccccc2C=C(C#N)C#N)c1`: the max response is -24.6%.

For the compound `CCn1c(O)c(/C=N/NC(=O)c2ccncc2)c(=O)n(CC)c1=S`, the max response was -6.26%.

Turning to `C=C1C(=O)O[C@H]2C1CC[C@@](C)(O)C13C=CC(C)(C21)C1(C3)C(=O)O[C@@H]2C3C(C)=CCC3[C@](C)(O)C[C@H](OC(C)=O)C21` (stereo partly specified), the max response was -25.3%.

As for `O=C(NCc1ccco1)c1cccc2c1C(=O)c1ccc(N3CCC(Cc4ccccc4)CC3)cc1S2(=O)=O`, the Potency is 23.1 µM (active).

`COc1cc(NC(=O)c2ccco2)c(C(=O)OCC(=O)c2c[nH]c3ccccc23)cc1OC`: the max response is -11.7%.

Consider `CCCCN1C(=O)/C(=C/C=C2/CC(C)(C)CN2C)SC1=S`, for which the Potency is 3.96 µM (active).

As to `CCN1C(=S)SC(=O)C1=C1C=C(C)N(Cc2ccco2)C(C)=C1`, the Potency was 17.7 µM (active).

`CCc1cccc2c(C(O)c3c[nH]c4ccccc34)c[nH]c12` (stereo unspecified): the Potency is 18.4 µM (active).

Regarding `COc1ccc(C(=O)C[n+]2cc(Br)cc3ccccc32)cc1`, the Potency was 8.2 µM (active).

For the compound `Nc1nc2n[nH]nc2c(=O)[nH]1`, the Potency was 6.51 µM (active) and 3.53 µM (active).

Turning to `Nc1c(C(=O)Nc2ccc(S(=O)(=O)N3CCCC3)cc2)sc2nc3cc4c(cc3cc12)CCC4`, the Potency was 6.51 µM (active).

For `O=CNc1ccc2c3c(cccc13)-c1ccccc1-2`, the Potency is 14 µM (active).

Regarding `Cc1nc(C)c(C(=O)OCC(=O)Nc2ccccc2SCC#N)s1`, the Potency is 15.8 µM (active).

As to `O=C(C(=O)N1CCN(c2ccccc2Cl)CC1)c1c[nH]c2ccccc12`, the max response was 2.85%.

As to `Cc1cc(/C=C/c2ccnc3ccccc23)ccc1N`, the Potency is 14.6 µM (active).

In the case of `CCOC(=O)N1CCc2c(sc3c2C(=O)NC(c2ccc(N(C)C)cc2)N3)C1` (stereo unspecified), the Potency was 20.6 µM (active).

With `COC(=O)c1ccc(NC(=O)CC2Nc3cc(C)c(C)cc3NC2=O)cc1` (stereo unspecified), the Potency was 6.51 µM (active).

Consider `CN1C(=S)N(c2cccnc2)C(=O)/C1=C\c1ccc(N(C)C)cc1`, for which the Potency is 15.8 µM (active).

As to `COc1ccc2c(c1)N(C)/C(=C/c1cccc[n+]1C)S2`, the Potency was 7.04 µM (active).

Take `Cc1cccc2cc3c(N)c(C(=O)N4CCCc5ccccc54)sc3nc12`: the Potency is 9.2 µM (active).

Turning to `O=C(Nc1ncc(Cc2ccc(SC(F)F)cc2)s1)c1ccccc1`, the max response is -6.02%.

Consider `CCC(=C/c1sc2ccc3ccccc3c2[n+]1C)/C=C1\Sc2ccc3ccccc3c2N1C`, for which the max response was -0.328%.

In the case of `Cc1ccc2c(/C=C/c3ccc(N(C)C)cc3)ccnc2c1`, the Potency is 18.4 µM (active).

As for `O=C1CC(c2cc(Br)ccc2F)c2cc3c(cc2N1)CCC3` (stereo unspecified), the max response was -29.3%.

For `O=S(=O)(Nc1nc2ccccc2nc1N1CCN(c2ccccn2)CC1)c1ccc(Cl)cc1`, the Potency was 18.4 µM (active).

Take `C=CCN1C=CC(=C/C=C(/C#N)C(=O)OCC)C=C1`: the max response was -21.4%.

On to `Cc1ccc2nc(/C(C#N)=C\c3ccc([N+](=O)[O-])o3)[nH]c2c1`, for which the Potency was 3.26 µM (active).

For the compound `COc1cc(C(=O)OCC(=O)Nc2ccc(N3CCOCC3)cc2)ccc1OCC(C)C`, the max response is 1.41%.

`Clc1ccsc1-c1csc(-c2cccnc2)n1`: the max response was -27.5%.

`CCOc1ccc(NC(=O)/C(C#N)=C/c2ccc(N3CCCC3)c(C)c2)cc1`: the Potency is 1.03 µM (active).

As to `COc1ccc(OC)c(NC(=O)Cn2cnc3onc(-c4ccc(Cl)cc4)c3c2=O)c1`, the max response was -18%.

For the compound `O=C(Cc1cc2ccccc2o1)NCc1ccc(F)cc1`, the max response is -14%.

`Cc1cc(-c2ccccc2)c2c3c(c(-c4ccccc4)n2n1)c(=O)n(C)c(=O)n3C`: the max response is -9.86%.

Regarding `Cc1ccc2nc(/C(C#N)=C/c3ccc(-c4ccc(F)cc4F)o3)[nH]c2c1`, the Potency was 4.11 µM (active).

As to `COc1ccc(C(=O)N/N=C/c2cc(Br)ccc2O)cc1OC`, the max response was -1.32%.

Consider `N#Cc1c(C(F)(F)F)cc(-c2cccs2)nc1SCC(=O)Nc1cccc(Cl)c1`, for which the max response is -7.91%.

For `CCCCOc1nc2ccccc2nc1NS(=O)(=O)c1ccc(F)cc1`, the max response is 5.01%.

As for `COc1ccccc1N=C1NC(=O)/C(=C/c2ccc(N(C)C)cc2)S1`, the Potency is 4.11 µM (active).

Turning to `C=CCN1C(=O)/C(=C2/Sc3ccc(OC)cc3N2C)SC1=Nc1cccc(O)c1`, the Potency is 20.6 µM (active).

Regarding `O=c1c2ccccc2sc2ccc(NCCCN3CCOCC3)cc12`, the Potency is 20.6 µM (active).

Take `Cc1ccc2[nH]c3c(c2c1)CCCC3NC(=O)CCl` (stereo unspecified): the max response is -15.6%.

For `CCCN(CCC)c1ccc(/C=C/c2ccnc3ccccc23)cc1`, the Potency is 7.31 µM (active).

`Cn1c(=O)c2c(nc(NC3CCCC3)n2C)n(C)c1=O`: the max response was -0.225%.

Turning to `COc1cc2c(cc1OC)C1=CC(=O)C(=O)N1C(C)(C)C2`, the Potency was 14 µM (active).

With `O=C(N/N=C/c1ccc2c(c1)OCO2)c1ccc2c(c1)OCCO2`, the max response is -24.9%.

For `COc1cc(N2CCCC2)c(OC)cc1/C=C(/C#N)c1ccc(Br)cc1`, the Potency was 7.31 µM (active).

`COCCN(CCOC)Cc1c(O)ccc2c1O/C(=C\c1ccc(C)o1)C2=O`: the max response was -17.2%.

On to `COc1cc(/C=C/C(C)=NNc2ccccc2)ccc1O`, for which the max response is -28.1%.

Consider `CS(=O)(=O)N1N=C(c2ccccc2)CC1c1ccc2c(c1)OCO2` (stereo unspecified), for which the Potency is 14 µM (active).

`O=C(NCc1cccnc1)c1ccc([N+](=O)[O-])o1`: the max response was -20.4%.

Turning to `Oc1sc(C=Nc2ccc(F)cc2)c2ccccc12`, the Potency is 4.11 µM (active).

As for `CCOC(=O)/C=c1\s/c(=C\c2c(OC)ccc3ccccc23)c(=O)n1CC(=O)NCC1CCCO1` (stereo unspecified), the Potency is 14.6 µM (active).

In the case of `COC(=O)c1cc(Nc2nc3ccccc3nc2NS(=O)(=O)c2ccc(C)cc2)ccc1Cl`, the max response is -5.41%.

Regarding `C=CCNC(=S)N/N=C(\C)c1ccc(OC)cc1`, the max response is -3.87%.

`CN(C)c1ccc(/C=C/c2ccnc3ccccc23)cc1`: the Potency was 13 µM (active).

Consider `Cc1ccc(NC(=S)N/N=C2\CCCCC2C)cc1` (stereo unspecified), for which the max response was 0.346%.

For the compound `CCCCN1C(=O)C2Cc3c([nH]c4ccccc34)CN2C1=S` (stereo unspecified), the Potency is 15.8 µM (active).

As for `CCn1c(CNC(=O)c2cc(OC)c(OC)c(OC)c2)cc2cc(C)ccc21`, the max response was 2.52%.
